The panel holds about 83,000 compounds, 20% with a hit somewhere; the sample as a whole holds those more often.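 Each cell line was grown in a 96-well plate and treated with one concentration of compound for 48 hours. Values below 10 were considered active.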 Active and inactive are the calls of the source.
What follows are compounds tested on LOX IMVI melanoma (assay: NCI-60 one-dose screen, 48 h (100 = growth as untreated, 0 = no growth, -100 = all killed)). Details: 10 µM unless noted.
Protocol: Growth inhibition of the LOX IMVI human tumor cell line is measured as a screen for anti-cancer activity. Cells are grown in 96 well plates and exposed to the test compound for 48 hours. Compounds are tested at a single concentration, which is 10^-5 M for most compounds. The reported endpoint is percent growth (GI% or GIPRCNT), where numbers from 0 - 100% represent growth inhibition, and numbers from -100% - 0 represent cell death. For example, a value of 40 represents 60% growth inhibition. A value of 0 means no net growth occurred over the course of the experiment. A value of -40 indicates 40% of cells at the beginning of the experiment died by the end of the experiment. A value of -100 means all cells are dead at the end of the experiment.
NCI-60 Human Tumor Cell Lines Screen was performed using the standard one-dose NCI protocol, which is described in more detail at https://dtp.cancer.gov/discovery_development/nci-60/default.htm.
Compounds with GIPRCNT values below 10 were considered active. Activity score was based on GIPRCNT using the following formula: […]
Score is 0 for GIPRCNT values of 100 or above, 50 for GIPRCNT values of 0, and 100 for GIPRCNT values of -100.
For `CCOC(=O)c1sc(-c2ccc(OS(=O)(=O)c3cccs3)c(C=O)c2)nc1C`, the growth was -48.2% (active).
For `COc1cc(/C=C2\CN(C)C/C(=C\c3cc(CN4CCCCC4)c(O)c(OC)c3)C2=O)cc(CN2CCCCC2)c1O`, the growth was 5.17% (active).
For `Cc1ccc2cccc(Oc3ccc(Nc4ncnc5onc(-c6ccccc6)c45)cc3)c2n1`, the growth was 56.5% (inactive).
With `CC1(C)CC2(C)OC2C2(C1)N=NC(=Nc1ccccc1)O2` (stereo not given) the growth was -51.9% (active).
In the case of `O=C1C(Cl)=C(NCc2ccco2)C(=O)c2ccccc21`, the growth is reported as 16.2% (inactive).
With `COc1ccc(-c2nc(-c3ccccn3)c(-c3ccccn3)n2CC(C)C)cc1OC1CCCC1` the growth was 20.8% (inactive).
With `O=c1oc2ccc(I)cc2c(=O)n1-c1ccc(F)cc1F` the growth was 11.4% (inactive).
`COc1ccc(/C=C/C(=O)c2ccc(Nc3nc(NCCO)nc(Nc4ccc(Cl)cc4)n3)cc2)cc1` was tested, and the growth was 61.6% (inactive).
`CN(O)c1nc(N(C)O)nc(N2CCOCC2)n1` was tested, and the growth was 25.4% (inactive).
In the case of `O=C(Nc1ncc(Cc2cccc(C(F)(F)F)c2)s1)C1COc2ccccc2O1` (stereo not given), the growth is reported as 94.8% (inactive).
With `Oc1ccc(-c2nc(-c3ccc4oc5ccc(-c6[nH]c(-c7ccc(O)cc7)nc6-c6ccccc6)cc5c4c3)c(-c3ccccc3)[nH]2)cc1` the growth was 67.5% (inactive).
`NCCCNc1nc2ccccc2c2c(=O)c3cc(F)ccc3sc12` was tested, and the growth was -92.1% (active).
In the case of `CC(=S)NC(=O)C(=O)/C=C1/NC(=O)C(=O)S1`, the growth is reported as 99.7% (inactive).
In the case of `COc1ccc(/C=c2\sc3n(c2=O)NC2C(N=3)N(C)C(=O)N2C)cc1` (stereo not given), the growth is reported as 92.8% (inactive).
For `COc1ccccc1N1C(=N)S/C(=C\c2ccc(OCc3ccccc3F)cc2)C1=O`, the growth was 80.1% (inactive).
With `Nc1nonc1-n1nncc1-c1cccnc1` the growth was 98.3% (inactive).
With `O=C(O)CCC(=O)c1ccc(C2CCCCCC2)cc1` the growth was 99% (inactive).
For `COc1ccc(N)c(-c2cc3c(c4c2[nH]c2ccc(OC)cc24)CCCC3)c1`, the growth was 83.1% (inactive).
For `O=C(NC1CCN(Cc2ccccc2)CC1)c1cc(C(=O)NC2CCN(Cc3ccccc3)CC2)cc(C(=O)NC2CCN(Cc3ccccc3)CC2)c1`, the growth was -69.6% (active).
For `Cc1ccc(S(=O)c2ccc([N+](=O)[O-])c3nonc23)cc1` (stereo not given), the growth was 73.6% (inactive).
`COc1cc2cc3c(=O)n4c(cc5cc(OC)ncc54)c(=O)n3c2cn1` was tested, and the growth was 100% (inactive).
`Cc1ccc(NCCNCC(O)CO)c2c(=O)c3ccccc3sc12` (stereo not given) was tested, and the growth was -95.2% (active).
In the case of `CC[C@]1(O)C[C@@H]2CN(CCc3c([nH]c4ccccc34)[C@@](C(=O)OC)(c3cc4c(cc3OC)N(C)[C@H]3[C@@](O)(C(=O)OC)[C@H](OC(C)=O)[C@]5(CC)C=CCN6CC[C@]43[C@@H]65)C2)C1`, the growth is reported as 15.3% (inactive).
With `N#Cc1c(N)nc2c(c1N)C(c1ccc(F)cc1)c1ccc(N)cc1O2` (stereo not given) the growth was 110% (inactive).
For `COc1ccc(Cn2c(Br)c3c(c2Br)-c2nc(N)sc2CC3)cc1`, the growth was 35.7% (inactive).
For `COC(=O)/C(=C\c1c(C)[nH]c2ccccc12)S(=O)(=O)c1ccccc1`, the growth was 15.6% (inactive).
`O=c1oc2ccc(F)cc2c(=O)n1-c1ccc(Cl)cc1F` was tested, and the growth was 16.9% (inactive).
With `CCOc1cccc(/C=N/NC(=O)C(=O)Nc2cccc(C(F)(F)F)c2)c1O` the growth was 6.47% (active).
With `CC(C)[C@H](NC(=O)Cn1cc(C(=O)O)nn1)C(=O)O` the growth was 104% (inactive).
With `CN=c1ccc2nc3ccc(N)cc3sc-2c1` the growth was 2.59% (active).
For `CCC1=C[C@]2(C3CC(=O)N(c4ccccc4)C3=O)CC(C(C)(C)C)C[C@@H]2[C@@H]2C(=O)N(c3ccccc3)C(=O)[C@H]12` (stereo not given in full), the growth was 93.1% (inactive).
In the case of `COc1ccc(-c2nsc3c2NC(=O)CC3c2cccc(OC)c2)cc1` (stereo not given), the growth is reported as 50.3% (inactive).
For `O=C1/C=C/[C@@H](O)[C@@H]2C[C@@H](O)C[C@H]2/C=C/CCCCO1`, the growth was 1.64% (active).
`COc1ccc(-c2cn3c(C(=O)Nc4ccccc4Cl)c(-c4ccccc4)c4c3n2CCCC4)cc1` was tested, and the growth was 66.1% (inactive).
In the case of `O=c1oc2ccc(I)cc2c(=O)n1-c1ccc(I)cc1F`, the growth is reported as 4.98% (active).
`CCOC(=O)c1cc2c(n1Cc1cccc(OC)c1)-c1oncc1CCC2` was tested, and the growth was 33.7% (inactive).
For `O=[N+]([O-])c1cc2c(ccc3occc32)o1`, the growth was -36.3% (active).
In the case of `COc1ccc(/C=C2\NC(=O)NC2=O)cc1O`, the growth is reported as 95.3% (inactive).
For `COc1ccc2oc(=O)cc(Cn3cc(Cn4cnc5c4c(=O)n(C)c(=O)n5C)nn3)c2c1`, the growth was 98.2% (inactive).
With `O=C1c2ccccc2C(=O)c2c1ccc1[nH]c(CCl)nc21` the growth was -36.9% (active).
